In PubChem BioAssay AID493166 (National Center for Advancing Translational Sciences (NCATS), 2011) one finds Potency data, which are given here for 5 molecules.

The source made the active and inactive calls. The call rests on the fitted dose curve; in most records, active means well fitted curve in the direction sought with a large enough effect; inactive means no such curve, though single readings can be large or run the other way.

The nature of this assay: Retest of LOPAC molecules that induce DNA re-replication in MCF 10A normal breast cells. Conditions: MCF 10A DNA re-replication, Hoechst nuclear intensity, 48 h; series mostly up to 45.1 µM. An excerpt:
NIH Molecular Libraries Probe Production Network [MLPCN] NIH Chemical Genomics Center [NCGC] MLPCN Grant: Fast Track K99 CA136555 Assay Provider: Melvin DePamphilis, NICHD, NIH Assay Overview Eukaryotic cells normally restrict genome duplication to once per cell division. When this process is aberrant, DNA re-replication occurs when cells reinitiate DNA replication before the first round of replication is complete. DNA re-replication induces the DNA damage response, arrests cell proliferation, and triggers apoptosis. The cell cycle components cyclin A, Cdt-1, Cdc6 and geminin are critical regulators of this process and their misregulation results in DNA re-replication in normal and cancer cells. To identify compounds that induce re-replication in normal cells, an image-based assay was used to measure DNA content of nuclei, as detected by the fluorescent DNA binding dye, Hoechst. Cell nuclei were imaged by a fluorescence scanning plate imager and compounds that induce DNA re-replication were identified by the increase of nuclei with elevated fluorescence intensity.
Assay Protocol Summary For screening, 250 cells in 5 uL/well were dispensed into black clear 1536-well plates (Aurora) using a solenoid-based dispenser. Following transfer of 23 nL compound or DMSO vehicle by a pin tool, the plates were incubated 48 hr at 37 C and 5% CO2. After addition of 1 uL/well Hoescht stain, the plates were incubated 40 min at 37 C, 5% CO2 and total intensity of fluorescent objects (nuclei) were enumerated by an Acumen Explorer Ex3 (TTP LabTech) fluorescence scanning plate imager (405 nm excitation, 500-530 nm emission). Keywords: NIH Roadmap, MLPCN, MLI, MLSMR, qHTS, NCGC, DNA replication, cancer
Regarding `CC(=O)O[C@H]1C(=O)[C@@]2(C)C([C@H](OC(=O)c3ccccc3)[C@]3(O)C[C@H](OC(=O)[C@H](O)[C@@H](NC(=O)c4ccccc4)c4ccccc4)C(C)=C1C3(C)C)[C@]1(OC(C)=O)CO[C@@H]1C[C@@H]2O` (stereo not given in full), the Potency was 0.0534 µM (active).

Consider `CCCCCCN(CCCCCC)C(=O)Cc1c(-c2ccc(F)cc2)[nH]c2ccccc12`, for which the Potency result is “inactive”. In the case of `COc1cc2c(cc1O)CC[C@@H]1[C@@H]2CC[C@]2(C)[C@@H](O)CC[C@@H]12` it was 4.76 µM (active); in that of `C[C@@H](Oc1ccc(Oc2cnc3ccc(Cl)cc3n2)cc1)C(=O)O`, “inactive”. In the case of `O=c1cc(-c2ccccc2)[nH]c2nc(Cl)ccc12` it was 5.34 µM (active).
